Source: PubChem BioAssay AID463193 (University of Pittsburgh Molecular Library Screening Center, 2010)
Hit rate of the full screen: of about 190,000 compounds, about 1,900 (1%) were called active.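 How the source made its calls: active means percentage of spot-positive cells more than 3 SD above its plate mean, without a fluorescence outlier flag or 80% toxicity; inconclusive means no clear call, values can overlap the other calls; inactive means the rest.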 What follows is part of a selection rich in actives, with near analogues and random picks from the rest.

experiment: autophagy modulators in MEF cells, primary screen, imaging, high-content, MEF GFP-LC3 (AID 463193); conditions: MEF GFP-LC3 puncta imaging, at 10 µM; % cells with GFP-LC3 spots: stronger effect = higher value; toxicity: measured here: cell loss, nuclei count;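 on % cells with GFP-LC3 spots: spot-positive cell cutoff set from DMSO-treated cells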;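 on toxicity: cell loss after 18 h compound exposure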

Compound | % cells with GFP-LC3 spots | toxicity [%]
O=C(O)c1cccc(N=NN2CCCCCC2)c1 | 6.85% (inactive) | -1.54
COc1ccc(-c2cc(C(F)(F)F)nc(SCCC(=O)NCc3ccco3)n2)cc1 | 14.8% (inactive) | 0.225
Cc1cc(C)c2[nH]c(=O)c(C(c3nnnn3Cc3ccc4c(c3)OCO4)N3CCCC3)cc2c1 (centres undefined) | 21.2% (inactive) | 8.95
CCOCCCNC(=O)C(NC(=O)c1ccc(=O)[nH]c1)c1ccc(Cl)cc1 (centres undefined) | 28% (active) | 44.6
CC(NC(=O)Nc1ccccc1)C(c1cccs1)N1CCN(c2ccccc2)CC1 (centres undefined) | 10.1% (inactive) | -0.847
Cc1ccc(N=Cc2c(O)cc(C)oc2=O)c(C)c1 | 9.61% (inactive) | 4.32
COc1ccc(CC(=O)N2N=C(C)CC2(O)C(F)(F)F)cc1 (centres undefined) | 1.78% (inactive) | 0.121
CCN(CC)CCCNC(=O)c1ccc2c(=O)n(Cc3ccc4c(c3)OCO4)c(=S)[nH]c2c1 | 0.744% (inactive) | 5.92
O=C1CCC(=O)N1c1ccc(NCCc2ccccc2F)c([N+](=O)[O-])c1 | 1.23% (inactive) | 31.5
CCOC(=O)C1CCN(C(c2cc3cc(C)cc(C)c3[nH]c2=O)c2nnnn2C2CCCCC2)CC1 (centres undefined) | 19.2% (active) | 24.2
CCCOC(=O)c1[nH]c2c(c1C)C(=O)CC(c1cccs1)C2 (centres undefined) | 19% (active) | 63
CCN1CCN(C(c2cccnc2)c2cc(Cl)c3cccnc3c2O)CC1 (centres undefined) | 0.145% (inactive) | 15.1
COc1ccc(CN2CCCC(C(=O)c3ccc(Cl)cc3)C2)cc1Cn1cncn1 (centres undefined) | 0.149% (inactive) | -9.01
Cc1c(NC(=O)/C=C/C(=O)O)cccc1[N+](=O)[O-] | 8.95% (inactive) | -17.9
Cc1ccc(NC(=O)OCCNC(=O)c2ccncc2)cc1 | 5.3% (inactive) | 0.481
Cc1cccc(COc2ccccc2/C=N/Nc2ccc([N+](=O)[O-])cc2)c1 | 1.93% (inactive) | 8.3
CCOC(=O)/C(C#N)=C/c1ccc(N2CCN(Cc3ccccc3)CC2)cc1 | 10.3% (inactive) | 10.6
COc1ccccc1CNC(=O)Cn1cc2c(n1)CCCC2 | 15.2% (active) | 6.76
Nc1nc(NC(=O)/C=C/c2ccccc2)nn1-c1ccccc1 | 7.01% (inactive) | 2.03
O=C(Nc1ccccc1C(=O)N1CCCCCC1)c1ccccc1Cl | 43.8% (active) | -8.81
Cc1cccc(-n2ncc3c(N4CCc5ccccc54)ncnc32)c1 | 1.09% (inactive) | -9.01
O=C(CS(=O)(=O)c1ccccc1)Nc1ccc(S(=O)(=O)Nc2ccccn2)cc1 | 0.85% (inactive) | 0.1
COc1ccc(C(=O)Nc2ccc(F)cc2F)cc1 | 8.35% (inactive) | 1.69
N#Cc1c(-c2ccc(F)cc2)cc(C2CC2)nc1SCC(=O)c1cccs1 | 86.4% (active) | -1.55
O=C(N/N=C/c1coc2ccccc2c1=O)c1cc2ccccc2o1 | 23.9% (inactive) | 5.54
COC(=O)c1nc2n(n1)C(c1ccc([N+](=O)[O-])cc1)C(C(=O)Nc1ccc(Cl)cc1)=C(C)N2 (centres undefined) | 5.34% (inactive) | -5.39

Compound | % cells with GFP-LC3 spots | toxicity [%]
CC(Oc1ccccc1F)C(=O)NN (centres undefined) | 38% (active) | 3.88
CCN1C(=O)/C(=C2/Sc3ccc(OC)cc3N2C)SC1=Nc1ccc(C)cc1 | 24.8% (active) | -15
CCN1C(=O)/C(=C\N2CCN(c3cccc(Cl)c3)CC2)SC1=S | 4.39% (active) | 13.1
CNc1nc2c(C)cccn2c(=O)c1C=Nc1ccc(OC)cc1 | 16.2% (inactive) | 19.6
O=c1cc(-c2ccccc2)[nH]c2cc(F)ccc12 | 3.89% (inactive) | -7.91
Cc1occc1C(=O)N1CCCc2ccccc21 | 12.6% (inactive) | -3.33
O=C(O)CCn1c(SCc2cc(=O)n3ccccc3n2)nc2ccsc2c1=O | 0.605% (inactive) | 8.22
O=C1/C(=C\c2ccsc2)NC(=S)N1c1ccccc1 | 0.432% (inactive) | 4.12
COc1ccc2c(c1)CCc1c(C(=O)N3CCCC3)noc1-2 | 25.2% (active) | 71.1
CC(C)(C)CC(C)(C)NCC(O)COCCOc1ccc(Br)cc1 (centres undefined) | 10.9% (inactive) | 5.37
CCOc1ncccc1C(=O)N(C)CC(=O)Nc1ccc(F)cc1 | 5.93% (inactive) | -12.3
CCOc1ccccc1NC(=O)c1cccnc1 | 1.43% (inactive) | 1.42
C(=N\N1CCN(c2ccccn2)CC1)/C1=C(N2CCOCC2)C(=C/c2ccccc2)/CC1 | 21.9% (inactive) | 10.4
COc1ccc(C2c3c(C)nn(-c4ccccc4)c3NC(=O)N2c2ccccc2)cc1 (centres undefined) | 11% (inactive) | 17.6
Cc1c(/C=N/N2C(=O)C3C4C=CC(C4)C3C2=O)c2ccccc2n1C (centres undefined) | 7.41% (inactive) | -40.2
CCOc1ccc2c(c1)cc(CN(C(=O)CC)C1CCCCC1)c1nnnn12 | 5.66% (inactive) | 13.7
CCOC(=O)C1=C(C)OC(N)=C(C#N)C1c1cncc(-c2ccc(F)cc2)c1 (centres undefined) | 6.18% (inactive) | 10.5
COc1cccc(OC)c1C(=O)Nc1ccc(N2CCCCC2)cc1 | 4.97% (inactive) | 0.418
CN(c1ccccc1)S(=O)(=O)c1ccc(Cl)c(C(=O)OCC(=O)N2CCOCC2)c1 | 0.158% (inactive) | 2.3
CCN1CCN(C(=O)c2ccc(CN(c3ccc(C)c(C)c3)S(C)(=O)=O)cc2)CC1 | 5.04% (inactive) | -26.7
CC1Cc2ccccc2N1C1=CC(=O)CC(C)(C)C1 (centres undefined) | 2.88% (inactive) | 3.93
O=C(CSc1nc2ccccc2[nH]1)c1cccs1 | 0.463% (inactive) | 5.37
COCCN(Cc1nc(-c2ccc(C(F)(F)F)cc2)no1)C(C)C | 9.15% (inactive) | 9.9
CN(C)c1ccc(-n2cccc2/C=C2/SC(=Nc3ccc(F)cc3)NC2=O)cc1 | 93.2% (active) | -20.2
Clc1ccc(CN2CCN(/N=C/c3cccnc3)CC2)cc1 | 0.128% (inactive) | -10.7
CCc1nnc(NC(=O)CCCSc2nc3ccccc3[nH]2)s1 | 1.66% (inactive) | -3.54
